Results taken from PubChem BioAssay (Tox21).
Inconclusive results are not listed. The source made the active and inactive calls. Calls come from the whole dose curve; as a rule, active = well fitted curve in the direction sought with a large enough effect in the repeat runs; inconclusive = weak or mixed curves; inactive = no such curve, though single readings can be large; an effect the other way counts as inactive or inconclusive.

Tests used:
[1] = qHTS RealTime-Glo MT Cell Viability Assay in HEK293 cells - 16 hour (AID 1224872); note: top concentration of the series differs between compounds; nearly all actives have a fitted effect of over 50% in size
Method in brief: (§1)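 Luminescence generated by NanoLuc from substrate produced by living HEK293 cells served as the viability signal. Each value reflects the reading at its stated time point during continuous 40 h compound exposure at 37 C.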

[2] = qHTS RealTime-Glo MT Cell Viability Assay in HepG2 cells - 8 hour (AID 1224873); note: nearly all actives have a fitted effect of over 55% in size
Method in brief: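 HepG2 cells mixed with RealTime-Glo MT reagents (NanoLuc plus cell-permeant prosubstrate) were seeded at 600 cells/well, incubated 5 h at 37 C/5% CO2, then pinned with compounds in DMSO; nonlytic luminescence tracked viability during 40 h treatment.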

[3] = qHTS RealTime-Glo MT Cell Viability Assay in HEK293 cells - 40 hour (AID 1224874); details: RealTime-Glo luminescence; max response: active compounds read low; note: nearly all actives have a fitted effect of over 50% in size
Method in brief: (§2)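 Luminescence, which tracks viable cell number through reduction of the prosubstrate to a NanoLuc substrate, was read over continuous 37 C culture. Cells (600/well) were premixed with reagent and rested 5 h before 23 nL of compound in DMSO was pinned.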

[4] = A CellTox Green Cytotoxicity Assay to monitor cytotoxicity in HEK293 cells - 24 hour (AID 1224875); note: series mostly up to about 77 µM; nearly all actives have a fitted effect of over 45% in size
Method in brief: (§3)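 Fluorescence from a DNA-binding dye excluded by viable cells was measured repeatedly in the same HEK293 wells (600 cells/well) during continuous compound exposure at 37 C. Each assay gives one read point: 0, 8, 16, 24, 32 or 40 h.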

[5] = A CellTox Green Cytotoxicity Assay to monitor cytotoxicity in HepG2 cells - 16 hour (AID 1224876); note: nearly all actives have a fitted effect of over 45% in size
Method in brief: (§4)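 Real-time cytotoxicity: fluorescence of a cell-impermeant cyanine dye binding DNA of dead HepG2 cells, measured repeatedly (0–40 h) during compound exposure at 37 C. Cells seeded 600/well with reagent, dosed after 5 h.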

[6] = qHTS RealTime-Glo MT Cell Viability Assay in HepG2 cells - 32 hour (AID 1224877); note: nearly all actives have a fitted effect of over 55% in size
Method in brief: (§5)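 Tox21 10K library screened in qHTS format on HepG2 cells carrying RealTime-Glo reagents. Compounds were added after a 5 h preincubation, and the luminescent signal from continuous culture was measured repeatedly during 40 h treatment.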

[7] = A CellTox Green Cytotoxicity Assay to monitor cytotoxicity in HepG2 cells - 24 hour (AID 1224878); note: nearly all actives have a fitted effect of over 45% in size
Method in brief: as §4

[8] = A CellTox Green Cytotoxicity Assay to monitor cytotoxicity in HepG2 cells - 40 hour (AID 1224879); note: nearly all actives have a fitted effect of over 40% in size
Method in brief: as §4

[9] = qHTS RealTime-Glo MT Cell Viability Assay in HEK293 cells - 0 hour (AID 1224880); note: top concentration of the series differs between compounds; nearly all actives have a fitted effect of over 45% in size
Method in brief: as §2

[10] = A CellTox Green Cytotoxicity Assay to monitor cytotoxicity in HEK293 cells - 32 hour (AID 1224881); note: nearly all actives have a fitted effect of over 40% in size
Method in brief: as §3

[11] = A CellTox Green Cytotoxicity Assay to monitor cytotoxicity in HepG2 cells - 0 hour (AID 1224882); note: nearly all actives have a fitted effect of over 35% in size
Method in brief: as §4

[12] = A CellTox Green Cytotoxicity Assay to monitor cytotoxicity in HepG2 cells - 32 hour (AID 1224883); note: nearly all actives have a fitted effect of over 50% in size
Method in brief: as §4

[13] = qHTS RealTime-Glo MT Cell Viability Assay in HepG2 cells - 16 hour (AID 1224885); note: nearly all actives have a fitted effect of over 50% in size
Method in brief: as §5

[14] = qHTS RealTime-Glo MT Cell Viability Assay in HEK293 cells - 8 hour (AID 1224887)
Method in brief: as §2

[15] = A CellTox Green Cytotoxicity Assay to monitor cytotoxicity in HEK293 cells - 16 hour (AID 1224888); note: nearly all actives have a fitted effect of over 35% in size
Method in brief: as §3

[16] = A CellTox Green Cytotoxicity Assay to monitor cytotoxicity in HepG2 cells - 8 hour (AID 1224890); note: nearly all actives have a fitted effect of over 45% in size
Method in brief: as §4

[17] = qHTS RealTime-Glo MT Cell Viability Assay in HepG2 cells - 0 hour (AID 1224889); note: nearly all actives have a fitted effect of over 50% in size
Method in brief: as §5

[18] = qHTS assay to identify small molecule antagonists of the estrogen receptor alpha (ER-alpha) signaling pathway using the BG1 cell line in the presence of 0.1 nM 17-beta-estradiol - cell viability counter screen (AID 1259241); note: nearly all actives have a fitted effect of over 40% in size
Method in brief: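 VM7Luc4E2 cells (endogenous full-length ER-alpha, 4xERE-luciferase), cultured 5 days in charcoal-stripped serum, exposed to compounds with 0.1 nM 17beta-estradiol (final) for 22 hr at 37C. Viability read in same wells as live-cell protease fluorescence after 30 min.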

[19] = A CellTox Green Cytotoxicity Assay to monitor cytotoxicity in HEK293 cells - 8 hour (AID 1224884); note: nearly all actives have a fitted effect of over 35% in size
Method in brief: as §3

[20] = qHTS RealTime-Glo MT Cell Viability Assay in HEK293 cells - 24 hour (AID 1224886)
Method in brief: as §1
% is set by controls: 0 for no effect and ±100 for the full control effect.

CCOC(=O)OC(C)OC1=C(C(=O)Nc2ccccn2)N(C)S(=O)(=O)c2ccccc21 (stereo not drawn)
inactive: Potency [1] | outcome [2] | max response [3] 1.81% | outcome [4] | outcome [5] | Potency [6] | outcome [7] | Potency [8] | Potency [9] | outcome [10] | Potency [11] | Potency [12] | outcome [13] | Potency [14] | outcome [15] | outcome [16]

CO[Si](C)(OC)c1ccccc1
inactive: Potency [1] | outcome [2] | max response [3] -2.44% | outcome [4] | outcome [5] | Potency [6] | outcome [7] | Potency [8] | Potency [9] | outcome [10] | Potency [11] | Potency [12] | outcome [13] | Potency [14] | outcome [15] | Potency [17] | outcome [16] | outcome [18]

CC(COc1ccccc1)NN (stereo not drawn)
inactive: Potency [1] | outcome [2] | max response [3] 2.34% | outcome [4] | outcome [5] | Potency [6] | outcome [7] | Potency [8] | Potency [9] | Potency [11] | Potency [12] | outcome [19] | outcome [13] | Potency [20] | Potency [14] | outcome [15] | Potency [17] | outcome [16]

CC1(C)[C@@H]2CC[C@@]1(C)[C@H](O)C2
inactive: Potency [1] | outcome [2] | max response [3] 2.75% | outcome [4] | outcome [5] | Potency [6] | outcome [7] | Potency [8] | Potency [9] | outcome [10] | Potency [11] | Potency [12] | outcome [13] | Potency [20] | Potency [14] | outcome [15] | outcome [16] | outcome [18]

C[N+]1(CC2COC(c3ccccc3)(c3ccccc3)O2)CCCCC1 (stereo not drawn)
inactive: activity change, negative = cytotoxicity [1] -1.95% [at 15.8 µM] | viability change, negative = cytotoxic [2] 1.12% [at 15.8 µM] | max response [3] -1.89% | activity change [4] -7.42% [at 15.8 µM] | cytotoxicity increase [5] -3.73% [at 15.8 µM] | activity change, negative = cytotoxic [6] -9% [at 15.8 µM] | cytotoxicity [7] -0.651% [at 15.8 µM] | cytotoxicity increase [8] -0.954% [at 15.8 µM] | activity change, negative = cytotoxicity [9] -4.13% [at 15.8 µM] | cytotoxicity [11] -9.88% [at 15.8 µM] | cytotoxicity increase [19] -4.15% [at 15.8 µM] | activity change, negative = cytotoxic [13] -0.0866% [at 15.8 µM] | activity change, negative = cytotoxicity [20] -2.13% [at 15.8 µM] | activity change, negative = cytotoxicity [14] 0.757% [at 15.8 µM] | activity change [15] -8.9% [at 15.8 µM] | activity change, negative = cytotoxicity [17] -6.4% [at 15.8 µM] | cytotoxicity increase [16] 0.368% [at 15.8 µM] | activity change, negative = cytotoxicity [18] 0.56% [at 19 µM]

Cc1ccc(-c2ncc(Cl)cc2-c2ccc(S(C)(=O)=O)cc2)cn1
inactive: Potency [1] | outcome [2] | max response [3] -19.4% | outcome [4] | outcome [5] | Potency [6] | outcome [7] | Potency [8] | Potency [9] | Potency [11] | outcome [19] | outcome [13] | Potency [20] | Potency [14] | outcome [15] | Potency [17] | outcome [16] | outcome [18]

CCC1C(=O)OCC1Cc1cncn1C (stereo not drawn)
inactive: Potency [1] | outcome [2] | max response [3] 0.511% | outcome [4] | outcome [5] | Potency [6] | outcome [7] | Potency [8] | Potency [9] | Potency [11] | outcome [19] | outcome [13] | Potency [20] | Potency [14] | outcome [15] | outcome [16] | outcome [18]

O=[N+]([O-])c1cncn1CCN1CCOCC1
inactive: Potency [1] | outcome [2] | max response [3] -2.63% | outcome [4] | outcome [5] | Potency [6] | outcome [7] | Potency [8] | outcome [10] | Potency [11] | Potency [12] | outcome [13] | Potency [20] | Potency [14] | outcome [15] | Potency [17] | outcome [16] | outcome [18]

C=COC(=O)C(C)(CC)CCC(C)C (stereo not drawn)
inactive: Potency [1] | outcome [2] | max response [3] 0.193% | outcome [4] | outcome [5] | Potency [6] | outcome [7] | Potency [8] | Potency [9] | Potency [11] | outcome [19] | outcome [13] | Potency [20] | Potency [14] | outcome [15] | Potency [17] | outcome [16] | outcome [18]

CC1=CC(=O)[C@H]2C[C@@H]1C2(C)C
inactive: Potency [1] | outcome [2] | max response [3] -1.77% | outcome [4] | outcome [5] | Potency [6] | outcome [7] | Potency [8] | outcome [10] | Potency [11] | Potency [12] | outcome [19] | outcome [13] | Potency [20] | Potency [14] | outcome [15] | Potency [17] | outcome [16] | outcome [18]
